Sampled rows, rich in hits. Any-hit rate of the full collection: about 3.4%.
RE007 growth inh: less growth of the S. pombe RE007 Vpr strain | Potency, µM (top dose mostly 92.2 µM), hits mostly inhibitors | S. pombe RE007 Vpr strain, BacTiter-Glo ATP luminescence, 24 h | AID 651644 | hit rate 0.21% among 360,000; active means well fitted falling curve with a large enough effect; inconclusive means small, poorly fitted or top-dose-only effect; inactive means no such curve, though single readings can be large or run the other way; further: nearly all actives have a fitted effect of over 50% in size
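Fission yeast strain RE007, carrying one chromosomally integrated HIV-1 vpr copy, was seeded at OD 0.01 in PMG+AL medium with 23 nL pinned compound. After 24 h at 30 °C and 99% humidity, viability was read by BacTiter-Glo luminescence.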
Sm TGR inh: inhibitors of Schistosoma mansoni thioredoxin glutathione reductase; Q962Y6; purified TGR, DTNB reduction, TNB absorbance 405 nm; Potency, µM (series often up to 114 µM), actives largely listed as inhibitors; hit rate 3% among 360,000; AID 485364; further: nearly all actives have a fitted effect of over 60% in size
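TGR 20 nM + NADPH 100 uM (dispensed conc.), cpd preinc 15 min RT; start with NADPH (500 uM addition) then DTNB (15 mM addition). Kinetic TNB absorbance, 405 nm filter. Four-parameter Hill fit across titration.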
AmpC detergent: AmpC beta-lactamase inhibition with detergent present; AmpC hydrolysis of nitrocefin, absorbance 480 nm, 0.01% Triton; Potency, µM (series often up to 114 µM), actives largely listed as inhibitors; hit rate 0.041% among 370,000; AID 485294; further: nearly all actives have a fitted effect of over 25% in size
Target sequence (P00811 whole entry, looked up): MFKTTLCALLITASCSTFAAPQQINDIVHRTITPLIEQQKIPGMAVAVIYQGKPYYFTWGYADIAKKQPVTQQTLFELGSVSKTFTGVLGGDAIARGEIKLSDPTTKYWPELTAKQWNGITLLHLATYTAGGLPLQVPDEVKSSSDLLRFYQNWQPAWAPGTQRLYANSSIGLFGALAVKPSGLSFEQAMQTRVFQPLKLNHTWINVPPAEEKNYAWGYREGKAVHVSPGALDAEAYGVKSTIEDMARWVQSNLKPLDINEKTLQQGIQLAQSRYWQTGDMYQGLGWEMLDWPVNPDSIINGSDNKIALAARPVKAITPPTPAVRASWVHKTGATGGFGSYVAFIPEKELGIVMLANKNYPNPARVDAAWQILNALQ
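AmpC (5.3 nM in the dispensed reagent) in 20 mM phosphate pH 7.0 with 0.01% (detergent screen) or 0.0001% Triton X-100 was preincubated with compounds for 15 min at room temperature. Nitrocefin was then added from an 800 uM solution, and hydrolysis was followed at 480 nm.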
FBPA Giardia inh: inhibitors of Giardia lamblia fructose-1,6-bisphosphate aldolase; purified Giardia FBPA; hit rate 0.71% among 290,000; AID 2451; Potency, µM (series often up to 59.6 µM), actives largely listed as inhibitors; further: nearly all actives have a fitted effect of over 55% in size
Target sequence (A8B2U2 whole entry, looked up): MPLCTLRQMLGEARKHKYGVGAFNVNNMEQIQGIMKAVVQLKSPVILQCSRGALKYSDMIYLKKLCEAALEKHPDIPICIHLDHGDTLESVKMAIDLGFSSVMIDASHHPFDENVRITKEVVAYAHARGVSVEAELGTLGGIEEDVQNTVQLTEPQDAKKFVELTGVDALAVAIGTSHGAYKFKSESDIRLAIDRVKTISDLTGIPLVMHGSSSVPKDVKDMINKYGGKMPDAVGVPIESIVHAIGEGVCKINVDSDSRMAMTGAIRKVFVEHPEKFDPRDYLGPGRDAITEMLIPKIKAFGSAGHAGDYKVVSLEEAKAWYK
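40 nM FBPA preincubated 10 min at RT with compound (up to 57.5 uM final), then substrate plus GAPDH/TPI/NAD/arsenate coupling and diaphorase/resazurin added. Fluorescence read after 20 min at RT, 525/598 nm.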
AmpC no deterg: AmpC beta-lactamase inhibition without detergent. AmpC nitrocefin hydrolysis, absorbance 480 nm, 0.0001% Triton. Potency, µM (top dose mostly 57.1 µM), usual class: inhibitors. hit rate 0.52% among 330,000. P00811; further: nearly all actives have a fitted effect of over 20% in size
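AmpC (5.3 nM in the dispensed reagent) in 20 mM phosphate pH 7.0 with 0.01% (detergent screen) or 0.0001% Triton X-100 was preincubated with compounds for 15 min at room temperature. Nitrocefin was then added from an 800 uM solution, and hydrolysis was followed at 480 nm.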
Numbers stand for hits; i = inactive; ? = inconclusive; nt = no result shown. Unless noted, the call rests on the fitted dose curve; in most records, active means well fitted curve in the direction sought with a large enough effect; inconclusive means small, poorly fitted or top-dose-only effect, or another doubt; inactive means no such curve, though single readings can be large; an effect the other way counts as inactive or inconclusive.

SMILES	RE007 growth inh	Sm TGR inh	AmpC detergent	FBPA Giardia inh	AmpC no deterg
Cc1ccnc(NC(=S)NC(=O)/C=C/c2ccco2)c1	i	25µM	i	?	i
O=C(NCc1ccco1)C1CC(c2ccccc2C(F)(F)F)=NO1 (stereo not given)	i	20µM	i	i	i
COc1cccc(F)c1C(C[N+](=O)[O-])c1c(N)n(C)c(=O)n(C)c1=O (stereo not given)	15.8µM	i	i	i	i
N#CN=C1SCCS1	i	i	i	i	i
O=[N+]([O-])c1cc(/C=N\Nc2nc(-c3ccccc3)cs2)ccc1O	i	i	i	i	25µM
COc1ccc(OC)c(C2CC(=O)N3CN(c4ccccc4F)CSC3=C2C#N)c1 (stereo not given)	i	15.8µM	i	?	i
Cc1ccc(C(=O)N2CC=C(c3ccccc3)CC2)o1	i	28.2µM	i	nt	i
CS(=O)(=O)N1CCN(c2ccc(NC(=O)CSc3nnc(-c4ccco4)o3)cc2)CC1	i	i	i	i	i
Cc1cc(C)cc(NC(=S)NC2CC3CCCC(C2)N3C2CCCC2)c1 (stereo not given)	i	13µM	i	i	i
CCOC(=O)C1(N(CC)CC)Sc2cc(C)ccc2NC1=O (stereo not given)	i	i	?	nt	i
Cn1ncc(SCc2ccccc2)c(Cl)c1=O	i	i	i	i	i
CCCC(=O)Nc1ccc2c(c1)nc(CN1CCN(C(=O)OCC)CC1)n2C	i	i	i	i	i
CCNC(=O)Oc1ccc(-c2csnn2)cc1	i	i	i	i	i
Cc1cc(NC(=S)Nc2cccnc2)ccc1Br	i	18µM	i	i	i
Cc1cccc(N(C(=O)Cn2nnc3ccccc32)C(C(=O)NC(C)(C)C)c2ccsc2)c1C (stereo not given)	i	i	i	i	0.22µM
CC(C)(C)c1cc(CN(CCO)CCO)cc(C(C)(C)C)c1O	i	?	i	?	i
O=C1NCCN(Cc2ccc(Cl)c(F)c2)C1CC(=O)N1CCCCO1 (stereo not given)	i	25µM	i	?	i
CP(=O)(Nc1ccc(Cl)cc1)c1nc2c(s1)CCCC2 (stereo not given)	i	22µM	i	i	i
O=C(CSc1nnc(-c2cccnc2)n1Cc1ccco1)c1ccc2ccccc2c1	i	22µM	?	i	i
CCOC(=O)N/N=C\C=C\c1ccco1	i	22µM	?	i	i
COc1ccc(Br)cc1C1CC(=O)N2CN(Cc3ccccc3)CSC2=C1C#N (stereo not given)	i	i	?	?	i
S=C(NCCc1ccncc1)Nc1cccc2ccccc12	i	14µM	i	i	i
O=C(Nc1nnc(CSCc2ccc(F)cc2)s1)c1cccc([N+](=O)[O-])c1	i	i	i	?	i
COC(=O)c1c(NC(=O)c2ccc(S(=O)(=O)N(C)C3CCCCC3)cc2)sc2c1CCN(C)C2	nt	i	i	nt	nt
CN(CCO)c1cc(N2CCC3(CC2)OCCO3)c2nonc2c1[N+](=O)[O-]	i	28µM	i	i	i
SMILES	RE007 growth inh	Sm TGR inh	AmpC detergent	FBPA Giardia inh	AmpC no deterg
CCOc1ccc(C(=O)NCC(=O)NNC(=O)C2COc3ccccc3O2)cc1OCC (stereo not given)	i	i	i	nt	i
COc1ccccc1N1CSC2=C(C#N)C(c3ccc(SC)cc3)CC(=O)N2C1 (stereo not given)	i	?	?	5.61µM	i
O=C(Cc1ccc(F)cc1)N1CCN(c2ccc(F)cc2)CC1	i	i	i	i	i
Cn1c(=O)c(C(=O)CCl)c(N)n(CC2CC2)c1=O	i	14.1µM	?	i	i
O=C(N/N=C/c1c(O)n(-c2cccc3ccccc23)c(=O)[nH]c1=O)c1ccncc1	i	14.1µM	i	i	i
O=c1cc[nH]c2cc(Cl)ccc12	i	i	i	i	i
CCOC(=O)c1c(NC(=O)C2=COCCO2)sc2c1CCN(C(=O)OC)C2	i	i	?	nt	i
O=C(NC1CCSc2ccccc21)c1cccc(Cl)c1 (stereo not given)	i	7.9µM	i	nt	i
COc1cc(C(CCN2CCCCC2)c2c(OC)cc(OC)c3c(-c4ccccc4)cc(=O)oc23)cc(OC)c1OC (stereo not given)	i	45µM	i	i	i
COc1ccccc1N1C(=N)S/C(=C\c2ccc(-c3ccccc3C(=O)O)o2)C1=O	i	20µM	?	i	i
CCOC(=O)C1CCN(C(=O)CCc2ccccc2)CC1	i	89µM	i	i	i
Cc1ccc(O)c(-c2[nH]ncc2C(=O)c2ccc(Cl)cc2)c1	i	i	i	i	i
N#CC1=C(SCC(=O)NCc2ccccc2)NC(=O)CC1c1ccco1 (stereo not given)	i	40µM	i	i	?
N=c1c[n+](N2CCOCC2)[n-]o1	i	22.4µM	i	i	i
Cc1ccc(C(=O)NC(=S)Nc2ccc(S(=O)(=O)N3CCN(C)CC3)cc2)cc1	i	28µM	?	i	i
CCCC(=O)N1c2nc(-c3ccco3)nn2C2(CCCCC2)[C@@H]2CCCC[C@@H]21	nt	35.5µM	i	nt	nt
CC(C)(C)OC1NS(=O)(=O)OCC1NCOC(Cl)(Cl)Cl (stereo not given)	i	0.45µM	i	?	i
C/C(=N\NC(=O)c1nn(C)c(C)c1Br)c1cccc(NC(=O)c2ccoc2C)c1	i	i	?	i	32µM
CCOc1cc(/C=C2\CCCC(C(=O)C(F)(F)F)=C2O)ccc1O	?	?	i	i	i
COCCNC(=S)N(CCc1c(C)[nH]c2ccc(C)cc12)Cc1cc(OC)c(OC)c(OC)c1	i	i	i	i	i
CCSC1=C(C#N)C(c2ccc(C)o2)CC(=O)N1 (stereo not given)	i	i	i	i	i
O=C(CCl)N1c2ccccc2CCc2ccccc21	nt	11µM	i	i	i
CCc1nc2c(OCc3ccc4c(c3)OCO4)cccn2c1N(C=O)Cc1ccc(OC)cc1	i	nt	nt	nt	nt
O=C1c2nc3cc(-c4ccco4)[nH]n3c(=O)c2CN1Cc1ccccc1	i	20µM	i	i	i
O=C1NC(=O)N(Cc2ccco2)C(=O)/C1=C\c1cccn1CCOc1ccc(Cl)cc1	i	?	?	i	i
COc1cc(/C=C(\NC(C)=O)C(=O)Nc2cccc(O)c2)ccc1OC(C)=O	i	50.1µM	i	i	i
CN(C)Cc1cc(C(C)(C)C)c(O)c(C(C)(C)C)c1	i	22µM	i	i	i
Cn1c(N)c(C(C[N+](=O)[O-])c2ccccc2Cl)c(=O)n(C)c1=O (stereo not given)	39.8µM	nt	nt	nt	nt

Compound activity as filed in PubChem BioAssay.
